Sampled rows, rich in hits. Any-hit rate of the full collection: about 19%.
Pf growth 48h: Primary qHTS for delayed death inhibitors of the malarial parasite plastid, 48 hour incubation. P. falciparum luciferase growth in erythrocytes, 48 h. Potency, µM (titrated, usually from 28.7 µM), actives largely listed as inhibitors. 310,000 compounds, 5.9% hits. AID 504832, 2011
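Firefly luciferase activity from engineered P. falciparum reports growth; inhibitors lower the luminescent signal. Cultures contained 2% hematocrit erythrocytes at 0.1% final parasitemia.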
AMA1-RON2 inh: qHTS for Inhibitors of AMA1-RON; Towards Development of Antimalarial Drug Lead: Primary Screen | Potency, µM (titrated, usually from 58.2 µM), most hits filed as inhibitors | Plasmodium falciparum AMA1 (3D7) - RON2 peptide interaction | AlphaScreen AMA1-biotinylated RON2 peptide binding | 360,000 compounds, 0.2% hits; also: nearly all actives have a fitted effect of over 45% in size
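AMA1 (3D7) with his tag at 25 nM final met compounds first, then biotinylated RON2 peptide at 25 nM; detection used donor plus acceptor beads, 10 µg/mL apiece, read by AlphaScreen after 30 min at room temperature.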
SARS PLP yeast: qHTS of Yeast-based Assay for SARS-CoV PLP; S. cerevisiae expressing SARS-CoV PLpro, growth rescue; Potency, µM (highest dose often 32.9 µM), usual class: activators; 330,000 compounds, 0.19% hits; AID 485353, 2010; calls by dose curve; also: nearly all actives have a fitted effect of over 55% in size
Cycloheximide cs: Cycloheximide Counterscreen for Small Molecule Inhibitors of Shiga Toxin. max response, %. AID 2314, 2010. cell reporter, cycloheximide protein synthesis inhibition counterscreen. 300,000 compounds, 12% hits; in the data active = max response mostly above about 13%, no sharp cut-off; inactive = mostly below about 14%; also: read at 38.3 µM for the half of the compounds with a filed dose
Pf growth 96h: Primary qHTS for delayed death inhibitors of the malarial parasite plastid, 96 hour incubation. P. falciparum luciferase reporter growth, 96 h. Potency, µM (top dose mostly 28.7 µM), actives largely listed as inhibitors. 320,000 compounds, 6.9% hits. AID 504834, 2011
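Erythrocytes infected with luciferase-expressing P. falciparum were dispensed at 2% hematocrit and 0.05% parasitemia (final), then incubated with compounds 96 hours at 37 C in 5% CO2. Luminescence after detection reagent addition reported growth.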
Shiga toxin inh: A qHTS for Small Molecule Inhibitors of Shiga Toxin; Vero cells, Shiga toxin protein synthesis inhibition reporter; inhibition, % at 38.7 µM; 290,000 compounds, 9.2% hits; AID 2315, 2010; in the data active = inhibition mostly above about 28%, no sharp cut-off; inactive = mostly below about 43%
Hits are given with their value; . = inactive; ? = inconclusive; / = not tested or not shown; [ ] = another dose, or the depositor's remark. Unless noted, calls follow the shape of the dose curve; as a rule, active = well fitted curve in the direction sought with a large enough effect; inconclusive = small, poorly fitted or top-dose-only effect, or another doubt; inactive = no such curve, though single readings can be large; an effect the other way counts as inactive or inconclusive.

SMILES	Pf growth 48h	AMA1-RON2 inh	SARS PLP yeast	Cycloheximide cs	Pf growth 96h	Shiga toxin inh
CN1CCC(=O)N(C(CSc2ccc(Br)cc2)Cc2ccccc2)CC1 (stereo not drawn)	/	/	/	.	/	.
O=C(NCc1ccccc1)c1ccc(S(=O)(=O)N2CCCc3ccccc32)cc1	.	.	.	.	?	.
c1cn2c(NC3CCCCC3)c(-c3ccc(SC4CCCCC4)cc3)nc2cn1	3.7µM	.	.	/	?	/
C#CCOCC1CNC(=S)O1 (stereo not drawn)	/	.	/	/	/	/
COC(=O)c1ccccc1NC(=O)NC1CCC(C)CC1 (stereo not drawn)	.	.	.	16	.	34
CCC(=O)N1CCc2cc(S(=O)(=O)NCCC(=O)NCc3ccccc3Cl)ccc21	.	.	.	.	8.3µM	.
COCCCNC(=O)C(=O)N/N=C/c1ccc(OCC(=O)Nc2cccc(Cl)c2C)c(OC)c1	.	.	.	.	.	.
COC(=O)Cc1c(C)nc2nc(NCc3cccc([N+](=O)[O-])c3)[nH]n2c1=O	/	.	.	.	.	.
CNc1nc(C)cc(C)c1S(=O)(=O)c1ccc(Cl)cc1	.	.	.	.	.	.
COc1cc(NCCC(=O)c2cccs2)c(OC)cc1Cl	.	14.1µM	.	.	.	.
CCCN(CC(=O)Nc1ccccc1C)C(=O)Cc1coc2cc(C)ccc12	.	.	.	.	.	.
CC(=O)c1ccc(OCc2cc(C(=O)NCC3CCCCO3)no2)cc1 (stereo not drawn)	.	.	.	25.1	.	46.3
COc1ccc(-c2cc(C(=O)NNC(=S)NC(=O)c3c(-c4ccccc4)noc3C)[nH]n2)cc1	?	.	.	19	?	106
O=C(C=Cc1ccccc1Cl)c1ccccc1	/	.	/	/	/	/
C=CCn1c(O)c(N=NC(=S)Nc2ccccc2C)c2cc(S(=O)(=O)N3CCOCC3)ccc21	2.9µM	.	.	.	13µM	.
O=C(NC(=S)Nc1ccc(N2CCOCC2)cc1)c1ccccc1	.	?	.	.	.	.
Fc1ccc(N/N=C2/CCSc3sccc32)c(F)c1	.	.	.	15.1	.	28.0
CC(C)Oc1cccc(C(=O)Nc2ccc(CN3CCOCC3)cc2)c1	.	.	.	15.7	/	.
COc1ccccc1N1CCN(CCN2C(=O)C3CCCCN3C2=O)CC1 (stereo not drawn)	.	.	.	.	?	.
CN(C)S(=O)(=O)c1ccc(SCC(=O)Nc2cccc(S(=O)(=O)N3CCCC3)c2)nc1	/	.	/	/	/	/
COc1ccc(C2=NN(C(=O)CSc3ncccn3)C(c3ccc(OC)cc3)C2)cc1 (stereo not drawn)	10.4µM	.	.	.	?	.
O=C(Nc1nc(=O)c2ccccc2s1)c1ccc(F)cc1	.	.	.	15	?	50
Nc1nonc1-c1noc(N2CCOCC2)n1	.	.	.	.	.	.
COc1ccc(C2c3[nH]c4ccccc4c3CCN2C(=O)c2cc3ncccn3n2)c(F)c1 (stereo not drawn)	13µM	?	.	.	.	.
O=C(NCC1CCCO1)c1nc2c(nnn2Cc2ccccc2Cl)c(=O)[nH]1 (stereo not drawn)	.	.	.	.	13µM	.
SMILES	Pf growth 48h	AMA1-RON2 inh	SARS PLP yeast	Cycloheximide cs	Pf growth 96h	Shiga toxin inh
Cc1cccnc1NC(=S)NC(=O)/C=C/c1ccccc1	?	.	.	31	.	78
O=C(c1ccccc1)c1ccc(C(=O)N2CCN(c3ccccc3O)CC2)cc1	/	.	/	/	/	/
CCOC(=O)c1c(S(=O)(=O)NCC(=O)Nc2ccccc2OC)c(C)n(C)c1C	.	.	?	.	.	.
Cc1ccc(-n2cc3c(=O)n(C)c(=O)n(C)c3c2)cc1C	.	.	.	21.3	.[5.75 µM]	.
COCCNC(=O)NC(=O)CN1C(=O)NC(Cc2c[nH]c3ccccc23)C1=O (stereo not drawn)	.	.	.	.	.	.
O=C(O)/C=C\C(=O)NCc1cccnc1	.	.	.	.	2.6µM	.
COCn1c(COc2ccc3ccccc3c2)nc2ccccc21	.	.	.	22	.	77
O=C(NCCN1CCOCC1)c1cc(Br)ccc1Cl	.	.	.	.	.	.
CC(C)Cn1nc(NC(=O)c2cccs2)c2cc3ccccc3nc21	?	.	.	.	?	.
CCOC(=O)CN1C(=O)CN(c2ccc(C)cc2)C1=O	.	.	.	29	.	50
C=Cc1cc(F)c(S(=O)(=O)N2CCN(S(=O)(=O)c3ccc4c(c3)OCCO4)CC2)cc1F	/	/	/	.	/	.
CCC(=O)c1ccc(N2CCOCC2)c(F)c1	/	.	/	/	/	/
O=C(COC(=O)C1CCN(c2ccc(C(F)(F)F)cn2)CC1)Nc1cc(F)ccc1F	.	.	.	/	.	/
C=CCn1c2ccccc2c(=O)c2cc(C#Cc3ccsc3)ccc21	0.0465µM	/	.	.	0.329µM	.
COc1ccccc1NC(=O)c1sc(NC(=O)c2ccco2)c(C#N)c1C	/	.	.	.	.	.
CCOc1ccc(N=Cc2c(O)c3ccccc3oc2=O)cc1	.	.	.	26.1	.	77.6
Cn1c(SCCOc2cccc(Cl)c2)nnc1-c1ccncc1	?	.	.	.	?	.
CCOc1ccccc1C(=O)NCC(=O)OCC(=O)c1ccc2c(c1)OCCO2	.	.	.	.	?	.
O=C(NCc1ccco1)c1ccc(Cn2c(=O)c3ccccc3n(Cc3ccc(Cl)cc3)c2=O)cc1	12µM	.	.	.	.	.
Cc1nc(C)c(/C(O)=C\c2nc3ccc([N+](=O)[O-])cc3oc2=O)o1	.	.	.	.	.	.
O=C(CCCN1C(=O)c2ccccc2C1=O)N1CCC(c2ccccc2)C1 (stereo not drawn)	/	.	.	.	.	.
CCC(CC)C(=O)NCCCN1CCOCC1	.	.[2.32 µM]	.	.	?	.
Cc1ccccc1/C=N/N1CCN(c2ccccc2)CC1	.	?	.	50	.	103
COc1ccc(OC)c(C(=O)CSc2nnc(Cc3cccs3)n2CCc2ccccc2)c1	12µM	.	.	.	13µM	.
